# Results taken from the supplement of paper PMC8728848.
# Only a selection was taken, and the strongest signals are over-represented in it overall.
# B1: Gal 7 (Canis lupus) (protein)
# chain: MAGSSNVPHKTSLPEGIRVGTVMRIRGVVPNKAGRFYVNLLCGEAPGSEAALHFNPRLDESTVVFNTLEQGAWGREERGTGIPFQRGQPFDVLLIATDEGFKAVVGDSEYHHFRYRIPPARVRLLEVGGDLQLESVSVF
# Key:
# Test in all cases: glycan array binding signal (z-score within array); higher = stronger binding
# Details in all cases: glycan notation: IUPAC condensed, linker removed
# [1] = molecular target: Fuc(a1-2)Gal(b1-3)GlcNAc(b1-2)Man(a1-3)[Fuc(a1-2)Gal(b1-3)GlcNAc(b1-2)Man(a1-6)]Man(b1-4)GlcNAc(b1-4)[Fuc(a1-6)]GlcNAc
# Summary of the method: (§1)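 Glycan array data came from 3228 arrays in the Consortium for Functional Glycomics database, and only arrays with an available protein sequence were kept. Glycan names were put into IUPAC-condensed notation, and columns mapping to the same glycan were averaged. The binding signal is a within-array Z-score, averaged across arrays of one protein sequence run at different concentrations or buffers and across linkers. A negative Z-score can be read as non-binding.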
# [2] = molecular target: Fuc(a1-2)Gal(b1-3)GlcNAc(b1-3)GalNAc
# Summary of the method: as §1
# [3] = molecular target: Fuc(a1-2)Gal(b1-3)[Fuc(a1-4)]GlcNAc(b1-3)[Gal(b1-4)GlcNAc(b1-6)]Gal(b1-4)Glc
# Summary of the method: as §1
# [4] = molecular target: Fuc(a1-2)Gal(b1-4)GlcNAc(b1-3)Gal(b1-4)GlcNAc
# Summary of the method: as §1
# [5] = molecular target: Fuc(a1-2)Gal(b1-4)GlcNAc(b1-3)Gal(b1-4)GlcNAc(b1-3)Gal(b1-4)GlcNAc
# Summary of the method: as §1
# [6] = molecular target: Fuc(a1-2)Gal(b1-4)[Fuc(a1-3)]GlcNAc(b1-3)Gal(b1-4)[Fuc(a1-3)]GlcNAc(b1-3)Gal(b1-4)[Fuc(a1-3)]GlcNAc
# Summary of the method: as §1
# [7] = molecular target: Fuc(a1-2)[Gal(a1-3)]Gal(b1-4)GlcNAc(b1-2)Man(a1-3)[Fuc(a1-2)[Gal(a1-3)]Gal(b1-4)GlcNAc(b1-2)Man(a1-6)]Man(b1-4)GlcNAc(b1-4)[Fuc(a1-6)]GlcNAc
# Summary of the method: as §1
# [8] = molecular target: Fuc(a1-2)[Gal(a1-3)]Gal(b1-4)[Fuc(a1-3)]GlcNAc(b1-3)GalNAc
# Summary of the method: as §1
# [9] = molecular target: Fuc(a1-2)[GalNAc(a1-3)]Gal(b1-4)GlcNAc(b1-3)Gal(b1-4)GlcNAc
# Summary of the method: as §1
# [10] = molecular target: Fuc(a1-2)[GalNAc(a1-3)]Gal(b1-4)GlcNAc(b1-3)Gal(b1-4)GlcNAc(b1-3)Gal(b1-4)GlcNAc
# Summary of the method: as §1
# Fuc(a1-3)GlcNAc = molecular target: Fuc(a1-3)GlcNAc
# Summary of the method: as §1
# Gal(b1-2)Gal = molecular target: Gal(b1-2)Gal
# Summary of the method: as §1
# [11] = molecular target: Gal(b1-3)GalNAc(a1-3)[Fuc(a1-2)]Gal(b1-4)Glc
# Summary of the method: as §1
# [12] = molecular target: Gal(b1-3)GlcNAc(b1-2)Man(a1-3)[Gal(b1-3)GlcNAc(b1-2)Man(a1-6)]Man(b1-4)GlcNAc(b1-4)GlcNAc
# Summary of the method: as §1
# [13] = molecular target: Gal(b1-3)[Fuc(a1-4)]GlcNAc(b1-2)Man(a1-3)[Gal(b1-3)[Fuc(a1-4)]GlcNAc(b1-2)Man(a1-6)]Man(b1-4)GlcNAc(b1-4)GlcNAc
# Summary of the method: as §1
# [14] = molecular target: Gal(b1-3)[Fuc(a1-4)]GlcNAc(b1-2)Man(a1-3)[Gal(b1-3)[Fuc(a1-4)]GlcNAc(b1-2)Man(a1-6)]Man(b1-4)GlcNAc(b1-4)[Fuc(a1-6)]GlcNAc
# Summary of the method: as §1
# [15] = molecular target: Gal(b1-4)GlcNAc(b1-3)Gal(b1-4)GlcNAc(b1-3)Gal(b1-4)GlcNAc
# Summary of the method: as §1
# [16] = molecular target: Gal(b1-4)GlcNAc(b1-6)Gal(b1-4)GlcNAc
# Summary of the method: as §1
# Gal4S(b1-4)GlcNAc = molecular target: Gal4S(b1-4)GlcNAc
# Summary of the method: as §1
# Gal6S(b1-4)Glc = molecular target: Gal6S(b1-4)Glc
# Summary of the method: as §1
# Gal6S(b1-4)GlcNAc = molecular target: Gal6S(b1-4)GlcNAc
# Summary of the method: as §1
# [17] = molecular target: GlcNAc(b1-2)Man(a1-3)[GlcNAc(b1-4)][GlcNAc(b1-2)Man(a1-6)]Man(b1-4)GlcNAc(b1-4)GlcNAc
# Summary of the method: as §1
# [18] = molecular target: Neu5Ac(a2-3)Gal(b1-3)GlcNAc(b1-3)GalNAc
# Summary of the method: as §1
# [19] = molecular target: Neu5Ac(a2-6)Gal(b1-4)GlcNAc(b1-2)Man(a1-3)[Gal(b1-4)GlcNAc(b1-2)Man(a1-6)]Man(b1-4)GlcNAc(b1-4)GlcNAc
# Summary of the method: as §1
# [20] = molecular target: Neu5Ac(a2-6)Gal(b1-4)GlcNAc(b1-2)Man(a1-6)[Man(a1-3)]Man(b1-4)GlcNAc(b1-4)GlcNAc
# Summary of the method: as §1
# [21] = molecular target: Neu5Ac(a2-6)Gal(b1-4)GlcNAc(b1-3)Gal(b1-3)GlcNAc
# Summary of the method: as §1
# [22] = molecular target: Neu5Ac(a2-6)Gal(b1-4)GlcNAc(b1-3)Gal(b1-4)GlcNAc(b1-3)Gal(b1-4)GlcNAc
# Summary of the method: as §1
# [23] = molecular target: Neu5Gc(a2-3)Gal(b1-4)GlcNAc
# Summary of the method: as §1
binder,measurement,setting,value
B1,glycan array binding signal (z-score),[1],-0.169
same,glycan array binding signal (z-score),[2],-0.187
same,glycan array binding signal (z-score),[3],-0.135
same,glycan array binding signal (z-score),[4],9.85
same,glycan array binding signal (z-score),[5],8.28
same,glycan array binding signal (z-score),[6],5.78
same,glycan array binding signal (z-score),[7],1.25
same,glycan array binding signal (z-score),[8],-0.16
same,glycan array binding signal (z-score),[9],3.55
same,glycan array binding signal (z-score),[10],2.59
same,glycan array binding signal (z-score),Fuc(a1-3)GlcNAc,-0.217
same,glycan array binding signal (z-score),Gal(b1-2)Gal,-0.214
same,glycan array binding signal (z-score),[11],0.252
same,glycan array binding signal (z-score),[12],-0.08
same,glycan array binding signal (z-score),[13],-0.166
same,glycan array binding signal (z-score),[14],-0.199
same,glycan array binding signal (z-score),[15],3.2
same,glycan array binding signal (z-score),[16],-0.206
same,glycan array binding signal (z-score),Gal4S(b1-4)GlcNAc,-0.2
same,glycan array binding signal (z-score),Gal6S(b1-4)Glc,-0.204
same,glycan array binding signal (z-score),Gal6S(b1-4)GlcNAc,-0.195
same,glycan array binding signal (z-score),[17],-0.186
same,glycan array binding signal (z-score),[18],-0.22
same,glycan array binding signal (z-score),[19],-0.212
same,glycan array binding signal (z-score),[20],-0.212
same,glycan array binding signal (z-score),[21],3.85
same,glycan array binding signal (z-score),[22],3.5
same,glycan array binding signal (z-score),[23],-0.217
